# TROY signal inh: inhibitors of TROY-driven NF-kB signaling, primary screen, Q293 LMP1-TROYcd cells, NF-kB luciferase, uHTS; inhibition, % at 10 µM; actives 0.98% (n = 360,000); Q293 LMP1-TROYcd NF-kB luciferase reporter, 4 h;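 active = compounds whose plate-normalised and pattern-corrected inhibition of the luciferase reporter signal at the single screening dose is 50% or more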
# HSF1 activator: HSF-1 activators, primary screen, NIH3T3-HGL cells, MG132 stress, luminescence, single point | activation, % at 9 µM | NIH3T3-HGL HSF-1 luciferase reporter, 8 h; 100% = twice DMSO control signal | AID 504408, 2011 | actives 1.7% (n = 300,000);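 active = mean replicate activation of at least 50% with a set share of replicates each reaching 50%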;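 note: 0% = median of the neutral control wells and 100% = twice that signal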
# TWEAK-Fn14 inh: inhibitors of TWEAK-Fn14 signaling, primary screen, luciferase reporter cells, uHTS | TWEAK-stimulated Fn14 reporter cells, luciferase luminescence, 8 h | inhibition, % at 10 µM | actives 2% (n = 360,000); in the data active = inhibition above about 50%
# EBV LMP1 NFkB: EBV LMP1-driven NF-kappaB luciferase reporter inhibitors, primary screen, cell-based, luminescence, single point | inhibition, % at 12.5 µM | LMP1-induced NF-kappaB luciferase reporter cells | actives 0.69% (n = 350,000) | AID 504558, 2011; in the data active = inhibition above about 41%;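 note: 0% = neutral control wells and 100% = reference inhibitor control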
# HSF1 inh: HSF1 inhibitors in luciferase reporter cells, primary screen, cell-based, NIH3T3, luminescence; activity change, negative = inhibition, % at 7.5 µM (by protocol); AID 2098, 2009; actives 0.77% (n = 300,000); NIH3T3-HGL HSE-luciferase, MG132-induced, luminescence 8 h; stronger effect = lower value;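 active = more than half of replicate wells show activity change below -50%, luminescence cut by over half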;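 note: luciferase reports HSF-1 transcriptional activity via heat shock element; 0% = median of DMSO wells and -100% = zero luminescence signal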
# HSP90 inh: HSP90 inhibitors, primary screen, cell lysate, luminescence; Heat shock protein HSP 90 (rabbit reticulocyte lysate; luciferase refolding); Rabbit reticulocyte lysate, luciferase refolding luminescence, 3 h; inhibition, % at 5.6 µM; actives 0.91% (n = 290,000); AID 1789, 2009;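 active = inhibition above the screen-wide mean plus 3 SD, computed separately per campaign, cut at about 16% in these data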;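 note: 0% = DMSO wells and 100% = 60 µM geldanamycin wells; inhibitors lower the luminescence because luciferase stays unfolded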
# Numbers without * were called inactive; ? = inconclusive; . = no result shown. Compounds with a hit are over-represented: about 4.7% of the library has one in this group of screens.
SMILES,TROY signal inh,HSF1 activator,TWEAK-Fn14 inh,EBV LMP1 NFkB,HSF1 inh,HSP90 inh
COc1ccc(NC(=O)c2oc3ccccc3c2NC(=O)c2ccco2)cc1,7,8,55*,16,0,-1
CCOc1ccc(NC(=O)C2CCCN(c3nn4c(=O)cc(C)nc4s3)C2)cc1 (stereo not given),-9,-69,-6,8,-62*,-3
COc1ccc(Nc2oc(COc3cccc(C)c3)nc2C#N)cc1,-64,27,68*,-1,30,1
O=C(NCc1ccco1)c1[nH]c(C(F)(F)F)nc1-c1ccccc1,7,.,4,.,.,.
CN(Cc1ccccc1)C(=O)[C@@H]1CCCN1C(=O)[C@@H]1CCCN1C(=O)c1ccc(Cl)cc1,7,.,-1,.,.,.
O=C1COc2ccccc2C(c2nc3ccccc3[nH]2)N1C1CC1 (stereo not given),8,.,8,.,.,.
CC1(c2ccccc2)CC(C)(C)N2C(=O)/C(=C3\SC(=S)NC3=O)c3cccc1c32 (stereo not given),61*,15,70*,10,-4,1
CCNC(=S)N1CCN(CCNC2=CC(=O)CC(C)(C)C2)CC1,-6,-13,-17,-25,-9,3
COc1ccc(N2CC(C(=O)Nc3nnc(C4CCCCC4)s3)CC2=O)cc1 (stereo not given),-10,-70,42,-7,-62*,0
CC1(C)OC(=O)C2=C(C[C@@H](CCOCc3ccccc3)O[C@H]2c2ccc(F)cc2)O1,8,.,0,.,.,.
O=S(=O)(NC1CC1)c1ccc(Cl)cc1F,2,4,99*,-9,-6,0
c1ccc(N2CCN(c3nc(NCc4ccco4)c4ccccc4n3)CC2)cc1,-32,20,-5,18,11,8
CC1(C(=O)NS(=O)(=O)c2ccccc2Cl)CCN1C(=O)COc1ccc(Cl)cc1 (stereo not given),-6,.,12,.,.,.
O=C(Nc1cccc(Cl)c1)c1ccc(S(=O)(=O)NCC2CCCO2)cc1 (stereo not given),4,-91,63*,2,-88*,-5
Cc1ccc(C(=O)N/N=C(/CC(=O)c2cccs2)C(F)(F)F)cc1,53*,0,0,7,0,-2
CCOC(=O)c1sc(NC(=O)Nc2ccccc2Cl)cc1C,69*,-7,70*,-95,2,-1
COc1cccc(S(=O)(=O)N(C)C[C@@H]2OCc3cnnn3CCCC(=O)N([C@@H](C)CO)C[C@@H]2C)c1,-1,.,7,-1,.,.
Cc1ccc(NC2c3ncccc3C(=O)N2C2CCCCC2)cc1C (stereo not given),-55,-2,10,5,0,0
O=C(c1ccc2c(=O)n3c(nc2c1)CCCCC3)N1CCN(C(c2ccccc2)c2ccccc2)CC1,13,62*,-46,11,23,10
O=C(NC(=S)N1CCN(c2ccc(F)cc2)CC1)c1cccs1,-3,103*,3,2,38,-1
c1ccc(-c2ccc(C3=Nn4c(nnc4-c4cc(-c5ccccc5)n[nH]4)SC3)cc2)cc1,14,14,8,4,-3,-1
c1ccc(COc2ncnc3c2ncn3CCCNCC(c2ccccc2)c2ccccc2)cc1,-16,.,-94,-60,.,.
OCc1cccc(-c2cnc3c(Nc4cccc(OC(F)(F)C(F)F)c4)nccn23)c1,42,.,57*,.,.,.
C=C1CC2(CC(c3ccccc3)OC(c3ccccc3)C2)OC1=O (stereo not given),23,.,87*,-3,.,.
C/C=C1\COC(C(=O)NCc2ccncc2)(C(F)(F)F)C=C1C=C1CCCCC1 (stereo not given),6,63*,16,6,31,.
CCOC(=O)CCS(=O)(=O)c1nc(-c2ccccc2)cc(C(F)(F)F)n1,46,12,84*,-24,?,5
C=CCNc1ncnc2c1cnn2-c1ccc(Cl)cc1,-8,49,25,-65,29,-7
CS(=O)(=O)c1ccc2nc(NC(=O)Nc3cccc(Cl)c3)sc2c1,3,99*,47,-9,46,-6
CCN1CCCC1CN(Cc1cc2ccc(C)cc2[nH]c1=O)C(=S)Nc1cccc(OC)c1 (stereo not given),-12,60*,18,4,14,6
CCc1nc2ccc(C(=O)NCc3cccs3)cn2c1N(CC)Cc1cccc(Br)c1,13,.,10,.,.,.

# Bioassay records (PubChem BioAssay)
